Bioassay records as filed in PubChem BioAssay.
LmPK inhibitor: qHTS Assay for Inhibitors of Leishmania Mexicana Pyruvate Kinase (LmPK); Q27686; purified LmPK, Kinase-Glo ATP luminescence, 1 h; Potency, µM (titrated, usually from 57.5 µM), hits mostly inhibitors; 0.37% of 290,000 active; AID 1721, 2009
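ATP generated from ADP (0.1 mM) and PEP (0.5 mM) by 0.1 nM LmPK over 1 h at room temperature (pH 7.2 imidazole buffer) was detected by coupled luciferase luminescence. Values were normalized to uninhibited and no-enzyme wells.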
Shiga inhibitor: A qHTS for Small Molecule Inhibitors of Shiga Toxin. 9.2% of 290,000 active. Vero cells, Shiga toxin protein synthesis inhibition reporter. AID 2315, 2010. inhibition, % at 38.7 µM; in the data active means inhibition mostly above about 28%, no sharp cut-off; inactive means mostly below about 43%
RE007 growth inh: qHTS Assay for Inhibitors of the HIV-1 protein Vpr; 0.21% of 360,000 active; AID 651644, 2012; S. pombe RE007 Vpr strain, BacTiter-Glo ATP luminescence, 24 h; Potency, µM (titrated, usually from 92.2 µM), usual class: inhibitors; active means well fitted falling curve with a large enough effect; inconclusive means small, poorly fitted or top-dose-only effect; inactive means no such curve, though single readings can be large or run the other way; further: nearly all actives have a fitted effect of over 50% in size
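Fission yeast RE007 carrying one integrated HIV-1 vpr copy, seeded at OD 0.01 in PMG+AL medium with 23 nL pinned compound. Grown 24 h at 30 degrees; viability read by BacTiter-Glo luminescence after 5 min.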
TbPYK inhibitor: qHTS of Trypanosoma Brucei Inhibitors | 0.12% of 410,000 active | Potency, µM (top dose mostly 76.8 µM), usual class: inhibitors | TbPYK enzyme, Kinase-Glo Plus ATP luminescence, 45 min | AID 624173, 2012; further: nearly all actives have a fitted effect of over 50% in size
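Glycolytic pyruvate kinase of T. brucei was incubated with substrate, test compound and 130 uM ADP for 45 minutes at room temperature. Luminescent Kinase-Glo Plus signal was measured after 10 minutes.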
Giardia FBPA inh: qHTS Assay for Inhibitors of Fructose-1,6-bisphosphate Aldolase from Giardia Lamblia. purified Giardia FBPA. Potency, µM (titrated, usually from 59.6 µM), actives largely listed as inhibitors. 0.71% of 290,000 active; further: nearly all actives have a fitted effect of over 55% in size
Target sequence (A8B2U2 whole entry, looked up): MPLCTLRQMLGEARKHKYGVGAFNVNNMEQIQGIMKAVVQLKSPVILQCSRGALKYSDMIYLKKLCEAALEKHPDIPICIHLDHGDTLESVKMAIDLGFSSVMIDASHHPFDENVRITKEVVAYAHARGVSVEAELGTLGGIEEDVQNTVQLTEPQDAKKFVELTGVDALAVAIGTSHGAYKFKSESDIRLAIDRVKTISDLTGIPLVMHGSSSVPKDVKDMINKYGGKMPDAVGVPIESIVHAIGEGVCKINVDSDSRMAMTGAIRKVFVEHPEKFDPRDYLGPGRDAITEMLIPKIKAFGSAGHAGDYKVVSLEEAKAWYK
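Giardia FBPA (40 nM reagent) was preincubated 10 min at RT with compound (up to 57.5 uM final), then substrate plus GAPDH/TPI/NAD/arsenate coupling system with diaphorase/resazurin was added; resorufin fluorescence (525/598 nm) was read after 20 min.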
CHX counter: Cycloheximide Counterscreen for Small Molecule Inhibitors of Shiga Toxin; cell reporter, cycloheximide protein synthesis inhibition counterscreen; max response, %; 12% of 300,000 active; in the data active means max response mostly above about 13%, no sharp cut-off; inactive means mostly below about 14%; further: read at 38.3 µM for the half of the compounds with a filed dose
Large screens that a line does not name were inactive; ! = a repeat was not active. The full list was thinned out, with hits kept by preference. Unless noted, the call rests on the fitted dose curve; in most records, active means well fitted curve in the direction sought with a large enough effect; inconclusive means small, poorly fitted or top-dose-only effect, or another doubt; inactive means no such curve, though single readings can be large; an effect the other way counts as inactive or inconclusive.

COc1cccc(CN2CCCC(C(=O)Nc3ccc(-c4cscn4)cc3)C2)c1 (centres undefined)	none (no result: Giardia FBPA inh)
Cc1ccc(Cl)cc1N1CCN(C(=O)COCc2cc(-c3ccc4c(c3)OCO4)on2)CC1	none (no result: LmPK inhibitor, Shiga inhibitor, RE007 growth inh, Giardia FBPA inh, CHX counter)
O=C(O)/C=C/C(=O)NNc1ncnc2ccccc12	Shiga inhibitor 81, CHX counter 31
CC(C)CNC(=O)c1cc(-c2ccco2)on1	Shiga inhibitor active, CHX counter 35
CCCc1cc(=O)oc2cc(C)c3c(-c4ccccc4)coc3c12	none (no result: LmPK inhibitor, Shiga inhibitor, RE007 growth inh, Giardia FBPA inh, CHX counter)
O=c1c(-c2ccc(F)c(F)c2)nc2cncnc2n1C1CC1	none (no result: LmPK inhibitor, Shiga inhibitor, RE007 growth inh, TbPYK inhibitor, CHX counter)
N=c1c2c(ncn1Cc1ccco1)Oc1cc(O)ccc1C2c1ccccc1 (centres undefined)	none
C=C1SC(=Nc2c(C)cc(C)cc2C)N(C(=O)c2sc3ccccc3c2Cl)C12CCCCC2	none (no result: RE007 growth inh)
CC1Cc2ccccc2N1C(=O)CSc1ccccc1 (centres undefined)	CHX counter 51
Oc1ccccc1/C=N/Nc1nccnc1Cl	LmPK inhibitor 16µM, RE007 growth inh inconclusive, CHX counter 38
Cn1ncc2c(NNC(=O)Cc3ccccc3)ncnc21	none
O=c1cc(CSc2nc3ccccc3[nH]2)c2ccccc2[nH]1	Shiga inhibitor 53, CHX counter 28
N#Cc1c(NC(=O)c2cc([N+](=O)[O-])ccc2N2CCOCC2)sc2c1CCCC2	Shiga inhibitor active, CHX counter 29.9
CCCCNc1nc(Oc2ccc(=O)n(-c3ccccc3)n2)nc(N(C)C)n1	none (no result: LmPK inhibitor, Shiga inhibitor, RE007 growth inh, Giardia FBPA inh, CHX counter)
Cc1ccc(-n2ncc3c(NNC(=O)c4ccco4)ncnc32)cc1Cl	CHX counter 57
O=c1c(-c2ccc(F)cc2)nc2cnc(N3CCOCC3)nc2n1Cc1ccc(F)cc1	none (no result: LmPK inhibitor, Shiga inhibitor, RE007 growth inh, TbPYK inhibitor, CHX counter)
NNc1nc2ccc(Cl)cc2s1	Shiga inhibitor 83, CHX counter 42
COCC1CCCN(C(=O)c2ccc3oc(Cc4ccc(Cl)cc4)nc3c2)C1 (centres undefined)	none (no result: Giardia FBPA inh)
CCC(=O)NC[C@H](Cc1ccc(OCCc2nc(-c3ccccc3)oc2C)cc1)N/C(C)=C\C(=O)c1ccc(C(F)(F)F)cc1	none (no result: LmPK inhibitor, RE007 growth inh, TbPYK inhibitor)
CCOC(=O)Cn1c(=O)oc2cc(S(=O)(=O)N3CCN(c4ccccc4OC)CC3)ccc21	none (no result: LmPK inhibitor, Shiga inhibitor, RE007 growth inh, Giardia FBPA inh, CHX counter)
CC(=O)c1ccc(S(=O)(=O)NCCOc2ccccc2)cc1	none (no result: LmPK inhibitor, Shiga inhibitor, Giardia FBPA inh, CHX counter)
O=C(NCc1ccccc1Cl)c1ccc2c(c1)ncn2-c1cccc(F)c1	none (no result: LmPK inhibitor, Shiga inhibitor, RE007 growth inh, Giardia FBPA inh, CHX counter)
O=[N+]([O-])c1ccccc1/C=N/n1c(-c2cccnc2)n[nH]c1=S	TbPYK inhibitor inconclusive
CC(=NC1CC1)C1=C(O)c2ccccc2C1=O	Shiga inhibitor 54.6, CHX counter 50.1
Cc1cc(N2CCCCC2)nc2ccc(NC(=O)c3ccc(Br)o3)cc12	none
O=C(c1ccc(Cl)cc1)N1CCc2ccccc21	CHX counter 32.8
O=C(NN=C1CCCC1)c1ccc(O)cc1O	Shiga inhibitor 124.4, CHX counter 37.7 (no result: Giardia FBPA inh)
Cc1ccc(-c2cc(-c3nnc(SCC(=O)NCC(C)C)n3N)c3ccccc3n2)cc1	CHX counter 36
CC1CCCN(C(=O)COc2ccc3c(c2)OCO3)C1 (centres undefined)	Shiga inhibitor 64, CHX counter 48 (no result: Giardia FBPA inh)
O=C(CSc1ccc(-c2ccccn2)nn1)N1CCCC1	TbPYK inhibitor inconclusive, Giardia FBPA inh inconclusive, CHX counter 25
Cc1ccccc1OCCSc1nnc(-c2cccs2)o1	none (no result: LmPK inhibitor, Shiga inhibitor, RE007 growth inh, Giardia FBPA inh, CHX counter)
CN(C)/C=N/C(=S)Nc1ccccc1F	CHX counter 28
Nc1ccc(C(=O)Nc2nccs2)cc1	Shiga inhibitor 125.3, CHX counter 33.2
Cc1ccc2nc(COc3ccccc3NC(=O)c3ccc(F)cc3)cc(=O)n2c1	none (no result: LmPK inhibitor, Shiga inhibitor, RE007 growth inh, Giardia FBPA inh, CHX counter)
O=C(Nc1ccccc1)c1ccc(Br)o1	Shiga inhibitor active!, CHX counter 44
Cc1cccc(NC(=O)c2ccc3snnc3c2)c1	none (no result: LmPK inhibitor, Shiga inhibitor, RE007 growth inh, Giardia FBPA inh, CHX counter)
Cc1ccc(CNC(=O)c2ccc(OCC3CCCO3)cc2)cc1 (centres undefined)	CHX counter 15 (no result: RE007 growth inh)
